Experimental data from PubChem BioAssay (NCI).
The panel holds about 83,000 compounds, 20% with a hit somewhere; the sample as a whole holds those more often.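 96-well plates, one dose, 48 hours. Percent growth reported; active if below 10.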 Values without a mark were called inactive. Activity calls are given as the source filed them.

Test system: K-562 leukemia
Assay: NCI-60 one-dose screen, 48 h (100 = growth as untreated, 0 = no growth, -100 = all killed)
Conditions: 10 µM unless noted

| SMILES | growth |
| --- | --- |
| Cc1ccc(Cl)cc1Nc1nc(C(F)(F)F)ccc1C(=O)N/N=C/c1cccnc1 | 7.72% (active) |
| Fc1ccc(-c2nn(-c3ccccc3)cc2-c2nc3ccccc3o2)cc1 | 37.5% |
| CCOC(=O)C(=Cc1cccc(Br)c1)C(=O)OCC | 21.3% |
| COc1cccc(NC(=O)Cn2cc(CN3CCN(c4ccnc5cc(Cl)ccc45)CC3)nn2)c1 | 67.4% |
| CCOC(=O)c1cc2c(=O)oc3ccccc3c2oc1=O | 122% |
| O=C(Nc1cc(Cl)ccc1O)c1ccc(Nc2ccnc(C(F)(F)F)c2)cc1 | 5.89% (active) |
| C=C(C)[C@@H]1CC[C@]2(C(=O)O)CC[C@]3(C)[C@H](CC[C@@H]4[C@@]5(C)C[C@@H](Cc6cn(CCO[C@@H]7O[C@H](COC(C)=O)[C@H](OC(C)=O)[C@H](OC(C)=O)[C@H]7OC(C)=O)nn6)[C@H](O)C(C)(C)[C@@H]5CC[C@]43C)[C@@H]12 | 53% |
| CC(C)CCC[C@@H](C)[C@H]1CC[C@H]2[C@@H]3CC=C4C[C@@H](C(C(=O)O)C(=O)O)CC[C@]4(C)[C@H]3CC[C@]12C | -48.3% (active) |
| O=S(=O)(Nc1ccc(Cl)cc1)c1ccc(-c2cnc(C3CC3)o2)cc1 | 9.33% (active) |
| C#CCOc1ccc2ncnc(Nc3ccc(NC(=O)CCl)cc3)c2c1 | 0.218% (active) |
| CCOC(=O)C1=C(NC)OCC1=O | 99% |
| COC(=O)c1c2c(c(C)[n+]([O-])c1C)C(=O)C=C(NCc1ccc(Br)cc1)C2=O | 2.51% (active) |
| CCN(CC)CCOc1ccc(-c2c(-c3ccccc3)c(=O)oc3ccccc23)cc1 | 92.1% |
| Nc1nc(=S)c2ncn(C3OC(COP(=O)(O)O)C(O)C3O)c2[nH]1 (stereo not given) | 13.7% |
| COc1ccc(/C=N/NC(=O)CCN2c3ccccc3Sc3ccccc32)cc1 | 24% |
| c1cnc2[nH]cc(-c3csc(-c4cn(CCCN5CCOCC5)c5ccccc45)n3)c2c1 | 1.22% (active) |
| S=C1CCSC(=S)N1CCCN1C(=S)CCSC1=S | 29.4% |
| COc1ccc(C(=O)Nc2ncc(Cc3ccc(F)cc3)s2)cc1 | 8.46% (active) |
| C=C1C(=O)O[C@H]2[C@H]1CC/C(COC(=O)NCc1cc[nH]c1)=C\CC[C@@]1(C)O[C@@H]21 | 16.6% |
| CN(C)CCCC1(c2ccc(F)cc2)OCc2cc(-c3cccc4[nH]ccc34)ccc21 (stereo not given) | -4.22% (active) |

| SMILES | growth |
| --- | --- |
| COC(C(=O)[C@@H](O)[C@@H](C)O)[C@@H]1Cc2cc3cc(O[C@H]4C[C@@H](O[C@H]5C[C@@H](O)[C@H](O)C(C)O5)[C@H](O)C(C)O4)c(C)c(O)c3c(O)c2C(=O)[C@H]1O[C@H]1C[C@@H](O[C@H]2C[C@@H](O[C@H]3C[C@@H](O)[C@H](OC)C(C)O3)[C@@H](O)C(C)O2)[C@H](O)C(C)O1 (stereo not given in full) | 5.99% (active) |
| CCNc1cc(-c2cccc(OC(F)(F)F)c2)nc2ccc(N3CCCC3)cc12 | 4.34% (active) |
| CCNc1nc(-c2ccc(Cl)c(OC)c2)c(-c2ccnc(NCCCNS(=O)(=O)c3ccc(Cl)cc3)n2)s1 | 32.3% |
| Cc1nc2c(=O)[nH]c(SCC(=O)Nc3cccc(F)c3)nc2[nH]c1=O | 101% |
| Cc1ccc(-c2nc3nc(-c4ccc(F)cc4)nc(N4CCNCC4)c3o2)cc1 | -53.1% (active) |
| O=C(/C=C(/C=C/c1cccc2[nH]ccc12)OB(F)F)/C=C/c1cccc2[nH]ccc12 | -2.54% (active) |
| Oc1c(Cl)cc(Cl)c2ccc(Cn3cc(-c4cc(C(F)(F)F)cc(C(F)(F)F)c4)nn3)nc12 | 6.87% (active) |
| CC[C@@H](C(=O)[C@@H](C)[C@@H](O)[C@H](C)[C@@H]1O[C@@H]([C@@H](CC)C(=O)NCCc2ccc(F)cc2)CC[C@@H]1C)C1O[C@]2(C=CC(=O)[C@]3(CC[C@@](C)([C@H]4CC[C@](O)(CC)[C@H](C)O4)O3)O2)[C@H](C)C[C@@H]1C (stereo not given in full) | 17% |
| c1cc2[nH]ncc2cc1-c1nc2ccc3[nH]ncc3c2c2c1CCCC2 | 15.3% |
| C#CCOc1cccc(Nc2ncnc3c(NC(=O)C=C)cccc23)c1 | 5% (active) |
| N#Cc1cnc(NCCc2ccncc2)nc1-n1cnc2ccccc21 | 60.9% |
| CCOC(=O)c1c(NC(=O)c2ccc(C(C)C)cc2)sc2c(CN(C)C)c(O)ccc12 | -31.3% (active) |
| COc1ccc(N2CCC(=O)NC2=S)cc1 | 107% |
| Oc1c(Cl)cc(Cl)c2ccc(Cn3cc(-c4cc(F)cc(F)c4)nn3)nc12 | 7.96% (active) |
| CO/N=C(/C)c1ccc(NC(=O)CSc2nnc(-c3ccncc3)n2-c2ccccc2)cc1 | 91.6% |
| O=C1c2cccnc2C(=O)c2c1c(C(=O)NCCn1ccnc1)c1ccccn21 | 29.3% |
| O=C1NC(=O)c2c1c1c3ccccc3ccc1c1[nH]c3ccc(Br)cc3c21 | 13.3% |
| Cc1ccc(-c2nc3nc(-c4ccccc4)nc(N4CCNCC4)c3o2)cc1 | -71% (active) |
| CC(C)(C)n1cc(-c2ccnc(NCCNS(=O)(=O)c3cccc(F)c3)c2)c(-c2ccccc2)n1 | 44.2% |
| Cc1c(-n2nnc(-c3nc4ccccc4s3)c2N)c(=O)n(-c2ccccc2)n1C | 102% |
